Growth data for 15 compounds are collected here from PubChem BioAssay (NCI).

This is part of a sample that, as a whole, favours compounds with a hit. Of some 83,000 tested, about 20% had one in any assay.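 Cell lines were cultured in 96-well plates, exposed to a single compound concentration, and assessed for percent growth 48 hours later.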 Activity calls are given as the source filed them. How the source made its calls: active means growth percent below 10; inactive means the rest.

This assay has as its system HL-60(TB) leukemia. Nature of the assay: NCI-60 one-dose screen, 48 h (100 = growth as untreated, 0 = no growth, -100 = all killed). Particulars: 10 µM unless noted.
On to `COc1cc(C2NC(c3ccc(Cl)cc3)C(C)/C(=N/NC(N)=S)C2C)cc(OC)c1OC` (stereo not given), for which the growth was 79.9% (inactive).
For the compound `COC(c1ccc2ccccc2c1)C(C)C(F)F` (stereo not given), the growth is 103% (inactive).
For `COC(=O)c1c2c(c(C)[n+]([O-])c1C)C(=O)C(NCc1ccccc1)=CC2=O`, the growth is -2.98% (active).
With `COc1ccc(-c2nc3ccccn3c2-c2nnc(-c3cc(OC)c(OC)c(OC)c3)o2)cc1`, the growth is 85.6% (inactive).
In the case of `O=[N+]([O-])CC(c1ccccc1F)c1c[nH]c2ccccc12` (stereo not given), the growth was 51.1% (inactive).
As to `O=c1c2cc(F)ccc2sc2c(NCCCNCCO)nc3ccccc3c12`, the growth was 6.49% (active).
To `CCSCC1CC(O)(c2ccccc2)CC(c2ccc(F)cc2)O1` (stereo not given) belongs -31.9% (active).
Consider `CN1CCN(C(=O)C(C)(C)c2ccc(C(=O)Nc3cn4cc(-c5ccncc5)ccc4n3)cc2)CC1`, for which the growth is 7.51% (active).
With `COc1cc2cc(Oc3ccc(NC(=O)c4ccccc4)cc3)c(C)nc2cc1OC` the figure was 100% (inactive).
As for `CCCCCN1C=C/C(=C\C(=O)N(C)c2ccc(Oc3ccccc3)cc2)c2ccccc21`, the growth is 66.9% (inactive).
Consider `COc1ccc(-c2nc3ccc(-c4nc5ccc(N6CCN(c7ccccc7)CC6)cc5[nH]4)cc3[nH]2)cc1OC`, for which the growth is 16.1% (inactive).
In the case of `Cc1[nH]c2ccccc2c1C1=CC(=O)C=CC1=O`, the growth was 12.4% (inactive).
Consider `CC(=O)N(C)c1ccc([N+](=O)[O-])cc1`, for which the growth was 72.8% (inactive).
Turning to `COc1cc(OC)c2sc(-c3ccc(-n4cncc4-c4ccc(N)cc4)cc3)nc2c1`, the growth was 52.6% (inactive).
Take `O=C1CN(CCN2CC(=O)NC(=O)C2)CC(=O)N1`: the growth was 88% (inactive).
